Source: PubChem BioAssay (NCATS)
Where “and” joins values, the source holds several entries; their conditions need not be identical. Equal values may be shown once. Inconclusive results are not listed. A call without a number means that no potency is given here. Calls of active or inactive are those of the source. Unless noted, the call rests on the fitted dose curve.

Tests used:
[1] = molecular target: Voltage-gated inwardly rectifying potassium channel KCNH2 (Homo sapiens) (UniProt Q12809); assay: qHTS Assay for Small Molecule Inhibitors of the Human hERG Channel Activity (AID 588834; active means well fitted curve in the direction sought with a large enough effect; an effect the other way counts as inactive or inconclusive;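 further: lower thallium flux fluorescence means stronger hERG block; nearly all actives have a fitted effect of over 50% in size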; further: potency means the concentration at half of the fitted maximal effect)
Chain of Voltage-gated inwardly rectifying potassium channel KCNH2 (Homo sapiens) (Q12809 whole entry, looked up): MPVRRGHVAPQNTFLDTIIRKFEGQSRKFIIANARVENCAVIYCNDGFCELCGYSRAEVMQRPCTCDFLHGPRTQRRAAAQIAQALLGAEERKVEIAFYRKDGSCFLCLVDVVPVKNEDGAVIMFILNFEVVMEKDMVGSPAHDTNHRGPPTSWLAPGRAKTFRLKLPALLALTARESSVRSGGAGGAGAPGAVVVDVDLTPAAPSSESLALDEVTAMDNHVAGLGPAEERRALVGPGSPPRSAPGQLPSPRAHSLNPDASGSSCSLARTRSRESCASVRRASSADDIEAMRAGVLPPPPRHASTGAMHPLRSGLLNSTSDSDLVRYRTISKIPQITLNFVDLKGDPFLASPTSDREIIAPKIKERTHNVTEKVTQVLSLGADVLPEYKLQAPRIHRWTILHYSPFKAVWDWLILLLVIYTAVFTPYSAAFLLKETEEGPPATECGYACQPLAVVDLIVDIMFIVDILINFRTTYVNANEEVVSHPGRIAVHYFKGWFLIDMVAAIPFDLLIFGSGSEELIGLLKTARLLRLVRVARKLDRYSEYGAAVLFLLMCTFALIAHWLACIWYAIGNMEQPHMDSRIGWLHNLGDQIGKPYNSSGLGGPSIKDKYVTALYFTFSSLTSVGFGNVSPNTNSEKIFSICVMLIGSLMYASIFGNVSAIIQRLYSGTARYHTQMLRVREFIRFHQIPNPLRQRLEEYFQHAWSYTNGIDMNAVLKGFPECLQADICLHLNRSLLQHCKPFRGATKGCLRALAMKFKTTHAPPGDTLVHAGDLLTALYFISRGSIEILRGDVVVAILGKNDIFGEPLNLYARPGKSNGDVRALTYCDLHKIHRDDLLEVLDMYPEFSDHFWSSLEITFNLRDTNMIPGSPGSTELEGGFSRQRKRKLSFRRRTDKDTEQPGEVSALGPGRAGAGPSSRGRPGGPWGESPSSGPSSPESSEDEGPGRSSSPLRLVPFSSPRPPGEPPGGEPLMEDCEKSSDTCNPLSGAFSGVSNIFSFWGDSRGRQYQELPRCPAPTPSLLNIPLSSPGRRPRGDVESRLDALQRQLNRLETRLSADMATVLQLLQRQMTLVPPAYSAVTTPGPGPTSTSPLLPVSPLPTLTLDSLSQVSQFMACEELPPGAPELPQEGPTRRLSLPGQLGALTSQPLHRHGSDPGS
Method in brief: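 Concentration-response qHTS measuring drop in thallium-sensitive dye signal. U2OS cells carrying BacMam hERG; compound exposure ~10 min, then stimulation buffer and 2 min read at 1 sec intervals.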

[2] = molecular target: Peroxisome proliferator-activated receptor delta (Homo sapiens) (UniProt Q03181); assay: qHTS assay for small molecule agonists of peroxisome proliferator-activated receptor delta signaling (AID 588534)
Chain of Peroxisome proliferator-activated receptor delta (Homo sapiens) (Q03181 whole entry, looked up): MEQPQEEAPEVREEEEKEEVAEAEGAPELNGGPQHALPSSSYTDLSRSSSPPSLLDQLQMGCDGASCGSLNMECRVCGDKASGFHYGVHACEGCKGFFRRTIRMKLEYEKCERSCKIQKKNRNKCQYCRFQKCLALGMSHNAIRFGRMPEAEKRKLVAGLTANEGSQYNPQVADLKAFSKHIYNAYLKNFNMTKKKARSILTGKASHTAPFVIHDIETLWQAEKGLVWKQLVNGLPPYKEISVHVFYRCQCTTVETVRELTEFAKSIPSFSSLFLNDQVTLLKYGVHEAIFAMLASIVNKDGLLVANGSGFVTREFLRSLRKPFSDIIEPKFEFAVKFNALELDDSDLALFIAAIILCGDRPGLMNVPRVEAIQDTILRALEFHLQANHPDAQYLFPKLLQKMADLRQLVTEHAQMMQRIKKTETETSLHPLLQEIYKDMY
Method in brief: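 Cells carrying a PPAR-delta beta-lactamase reporter were treated with compounds for 18 h at 37 °C in agonist mode. CCF4 fluorescence was read after 2 h; EC50 and efficacy from Hill fits.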

[3] = qHTS assay for small molecule antagonists of peroxisome proliferator-activated receptor delta signaling (AID 588535; active means well fitted inhibition curve with a large enough effect in the signal ratio, with a control signal flat, not every such curve was filed as active; the % refers to the signal ratio; further: potency means the concentration at half of the fitted maximal effect;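 on max response: cells co-treated with a PPAR-delta agonist as stimulator during compound exposure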); settings: HEK293T PPARd-UAS-bla, beta-lactamase FRET ratio, 18 h; 460 nm channel
Method in brief: (§1)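 Antagonist-mode beta-lactamase reporter (GeneBLAzer PPAR-delta-UAS-bla) in HEK293T cells, 2% charcoal/dextran FBS, 4000 cells/well. Compound titrations, 18 h at 37 C; CCF4 ratio read, IC50 and efficacy from Hill fits.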

[4] = molecular target: Peroxisome proliferator-activated receptor delta (Homo sapiens) (UniProt Q03181); assay: as above
Method in brief: as §1

[5] = molecular target: Peroxisome proliferator-activated receptor gamma (Homo sapiens) (UniProt P37231); assay: qHTS assay for small molecule agonists of peroxisome proliferator-activated receptor gamma signaling (AID 588536; active means well fitted curve in the direction sought with a large enough effect in the signal ratio, with a control signal flat, not every such curve was filed as active; the % refers to the signal ratio)
Chain of Peroxisome proliferator-activated receptor gamma (Homo sapiens) (P37231 whole entry, looked up): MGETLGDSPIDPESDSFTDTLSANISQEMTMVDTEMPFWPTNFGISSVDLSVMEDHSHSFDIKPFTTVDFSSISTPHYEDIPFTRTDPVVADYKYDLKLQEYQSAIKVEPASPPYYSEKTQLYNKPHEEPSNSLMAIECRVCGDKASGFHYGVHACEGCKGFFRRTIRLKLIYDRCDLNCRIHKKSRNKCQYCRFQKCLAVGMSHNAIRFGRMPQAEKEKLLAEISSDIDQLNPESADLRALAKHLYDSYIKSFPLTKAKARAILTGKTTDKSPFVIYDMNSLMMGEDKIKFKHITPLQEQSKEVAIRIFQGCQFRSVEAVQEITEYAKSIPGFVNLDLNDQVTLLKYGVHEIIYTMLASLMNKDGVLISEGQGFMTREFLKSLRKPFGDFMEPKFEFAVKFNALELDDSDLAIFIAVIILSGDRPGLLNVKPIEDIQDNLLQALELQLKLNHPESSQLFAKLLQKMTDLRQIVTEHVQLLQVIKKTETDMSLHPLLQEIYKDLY
Method in brief: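 Ratiometric blue/green fluorescence (405 nm excitation; 460 and 530 nm emission) from CCF4-loaded HEK293 reporter cells serves as signal. Exposure to test compounds lasts 16 h at 37 C in medium containing 1% charcoal/dextran-treated serum.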

[6] = molecular target: Peroxisome proliferator-activated receptor gamma (Homo sapiens) (UniProt P37231); assay: qHTS assay for small molecule antagonists of peroxisome proliferator-activated receptor gamma signaling (AID 588537; active means well fitted inhibition curve with a large enough effect in the signal ratio, with a control signal flat, not every such curve was filed as active; the % refers to the signal ratio;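 further: reporter cells co-stimulated with 50 nM rosiglitazone agonist during compound treatment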)
Method in brief: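 PPARγ-UAS-bla HEK293 cells (3000/well) in 1% charcoal/dextran-stripped FBS are treated with compound, then stimulated with 50 nM rosiglitazone for 16 h at 37 °C. Read-out is CCF4 β-lactamase fluorescence after 2 h at RT. IC50 comes from Hill fits normalised to rosiglitazone and DMSO.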

[7] = qHTS assay for small molecule agonists of retinoid X receptor alpha signaling (AID 588544); settings: HEK293T RXRa-UAS-bla, beta-lactamase reporter, 18 h; 530 nm emission
[8] = molecular target: Retinoic acid receptor RXR-alpha (Homo sapiens) (UniProt P19793); assay: as above
Chain of Retinoic acid receptor RXR-alpha (Homo sapiens) (P19793 whole entry, looked up): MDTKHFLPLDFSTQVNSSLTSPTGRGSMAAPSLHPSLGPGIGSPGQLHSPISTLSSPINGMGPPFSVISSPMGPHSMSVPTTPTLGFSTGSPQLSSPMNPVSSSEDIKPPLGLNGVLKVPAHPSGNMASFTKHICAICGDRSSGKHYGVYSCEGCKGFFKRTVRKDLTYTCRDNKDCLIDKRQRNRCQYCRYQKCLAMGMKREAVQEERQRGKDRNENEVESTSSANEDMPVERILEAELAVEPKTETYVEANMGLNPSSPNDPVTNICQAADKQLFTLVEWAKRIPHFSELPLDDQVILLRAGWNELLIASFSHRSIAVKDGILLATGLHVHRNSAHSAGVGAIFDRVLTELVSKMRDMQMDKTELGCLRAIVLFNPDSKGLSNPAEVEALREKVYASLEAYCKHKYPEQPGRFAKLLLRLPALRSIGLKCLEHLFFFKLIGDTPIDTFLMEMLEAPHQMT

[9] = molecular target: Thyroid hormone receptor beta (Homo sapiens) (UniProt P10828); assay: qHTS assay for small molecule agonists of thyroid hormone receptor beta signaling (AID 588545)
Chain of Thyroid hormone receptor beta (Homo sapiens) (P10828 whole entry, looked up): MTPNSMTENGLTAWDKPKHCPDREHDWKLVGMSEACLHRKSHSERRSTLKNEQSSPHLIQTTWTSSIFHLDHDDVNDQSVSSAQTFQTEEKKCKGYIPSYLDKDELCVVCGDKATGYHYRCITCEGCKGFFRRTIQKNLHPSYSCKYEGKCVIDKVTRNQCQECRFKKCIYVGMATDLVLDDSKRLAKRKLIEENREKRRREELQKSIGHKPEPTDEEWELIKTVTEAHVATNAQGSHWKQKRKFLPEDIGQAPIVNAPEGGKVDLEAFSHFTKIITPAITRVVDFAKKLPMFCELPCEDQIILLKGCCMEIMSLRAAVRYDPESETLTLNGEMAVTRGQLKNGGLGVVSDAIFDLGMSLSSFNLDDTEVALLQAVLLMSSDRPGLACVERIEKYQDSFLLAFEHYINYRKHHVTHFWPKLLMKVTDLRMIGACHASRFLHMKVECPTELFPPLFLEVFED
Method in brief: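 Agonist-mode beta-lactamase reporter assay, HEK 293 cells, 2% charcoal/dextran FBS; cells plated 4 hrs, compound 18 hrs at 37 C, CCF4 2 hrs RT. Normalized to 10 nM T3 (100%) and DMSO (0%); Hill fit gives EC50, efficacy.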

[10] = qHTS assay for small molecule antagonists of retinoid X receptor alpha signaling (AID 588546; active means well fitted inhibition curve with a large enough effect in the signal ratio, with a control signal flat, not every such curve was filed as active; the % refers to the signal ratio; further: potency means the concentration at half of the fitted maximal effect;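 on max response: cells stimulated with 9-cis-retinoic acid as agonist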); settings: HEK293T RXRa-UAS-bla, beta-lactamase ratio, antagonist mode; measured here: W530 green channel, cytotoxicity proxy
Method in brief: (§2)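 Beta-lactamase reporter inhibition, read as CCF4 fluorescence ratio (ex 405, em 460/530 nm) after 2 h at RT. HEK293T UAS-bla cells, 2500/well, were stimulated with 9-cis-RA at 500 or 100 nM final alongside test compound for 18 h at 37 C.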

[11] = molecular target: Retinoic acid receptor RXR-alpha (Homo sapiens) (UniProt P19793); assay: as above; settings: HEK293T RXRa-UAS-bla, beta-lactamase ratio, antagonist mode
Method in brief: as §2

[12] = molecular target: Thyroid hormone receptor beta (Homo sapiens) (UniProt P10828); assay: qHTS assay for small molecule antagonists of thyroid hormone receptor beta signaling (AID 588547; active means well fitted inhibition curve with a large enough effect in the signal ratio, with a control signal flat, not every such curve was filed as active; the % refers to the signal ratio;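 further: cells stimulated with 0.4 nM T3 agonist during compound exposure; series mostly up to about 77 µM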); settings: TR-UAS-bla HEK293, beta-lactamase ratio, antagonist mode, 18 h
Method in brief: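 TR-UAS-bla GripTite HEK293 cells in 2% charcoal/dextran FBS medium; compounds 0.59 nM to 92 uM with T3 at 0.4nM final, 18 h at 37 C. Beta-lactamase read by CCF4 fluorescence (460/530 nm); Hill fits gave IC50 and efficacy.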

[13] = molecular target: Luciferin 4-monooxygenase (Photinus pyralis) (UniProt P08659); assay: Biochemical firefly luciferase enzyme assay for NPC (AID 624030; active means well fitted curve in the direction sought with a large enough effect; an effect the other way counts as inactive or inconclusive;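 further: purified P. pyralis luciferase at 10 nM with luciferin and ATP substrate; series mostly up to about 59 µM; nearly all actives have a fitted effect of over 70% in size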)
Chain of Luciferin 4-monooxygenase (Photinus pyralis) (P08659 whole entry, looked up): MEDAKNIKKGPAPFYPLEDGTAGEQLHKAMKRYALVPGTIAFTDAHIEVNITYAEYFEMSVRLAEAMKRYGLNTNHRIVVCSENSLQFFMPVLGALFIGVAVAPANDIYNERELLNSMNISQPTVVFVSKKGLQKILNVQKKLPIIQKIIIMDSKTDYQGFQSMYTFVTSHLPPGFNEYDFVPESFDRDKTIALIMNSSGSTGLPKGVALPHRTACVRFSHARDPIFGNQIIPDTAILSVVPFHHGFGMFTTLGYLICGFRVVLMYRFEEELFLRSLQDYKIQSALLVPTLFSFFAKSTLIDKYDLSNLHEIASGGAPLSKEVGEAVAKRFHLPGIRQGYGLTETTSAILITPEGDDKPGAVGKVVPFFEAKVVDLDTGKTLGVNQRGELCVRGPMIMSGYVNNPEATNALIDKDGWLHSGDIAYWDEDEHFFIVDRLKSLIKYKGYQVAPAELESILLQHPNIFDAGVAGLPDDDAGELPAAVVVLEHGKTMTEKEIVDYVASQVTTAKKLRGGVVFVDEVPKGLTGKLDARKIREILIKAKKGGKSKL
Method in brief: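 Purified P. pyralis luciferase at 10 nM in 50 mM Tris Acetate (final), luminescence read within 5 minutes of enzyme addition to compounds. Activity normalised to PTC124 versus DMSO; concentration-response curves classed by r2, magnitude and activity.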

[14] = S16 Schwann cell viability assay (CellTiter-Glo assay) (AID 624031; active means well fitted curve in the direction sought with a large enough effect; an effect the other way counts as inactive or inconclusive;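 further: native untransfected S16 rat Schwann cells; cellular ATP luminescence as a viability measure; series mostly up to about 58 µM; nearly all actives have a fitted effect of over 70% in size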)
Method in brief: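 Rat S16 Schwann cells without reporter constructs received compound or DMSO for 24 h at 37 °C under 5% CO2. Cellular ATP was then quantified by CellTiter-Glo luminescence, with vehicle wells defined as 0% activity and cell-free wells as reference.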

[15] = S16 Schwann cell PMP22 intronic element firefly luciferase assay (AID 624032; active means well fitted curve in the direction sought with a large enough effect; an effect the other way counts as inactive or inconclusive; further: nearly all actives have a fitted effect of over 30% in size; further: potency means the concentration at half of the fitted maximal effect)
Method in brief: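 Rat S16 Schwann cells stably carrying firefly luciferase driven by a PMP22 intronic element, in 10% FBS, treated 24 h at 37 C. ONE-Glo luminescence normalized to PTC124 control and DMSO (0%); curves classed by r2, magnitude and activity.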

[16] = molecular target: Vitamin D3 receptor (Homo sapiens) (UniProt P11473); assay: qHTS assay for small molecule agonists of vitamin D receptor signaling (AID 588543)
Chain of Vitamin D3 receptor (Homo sapiens) (P11473 whole entry, looked up): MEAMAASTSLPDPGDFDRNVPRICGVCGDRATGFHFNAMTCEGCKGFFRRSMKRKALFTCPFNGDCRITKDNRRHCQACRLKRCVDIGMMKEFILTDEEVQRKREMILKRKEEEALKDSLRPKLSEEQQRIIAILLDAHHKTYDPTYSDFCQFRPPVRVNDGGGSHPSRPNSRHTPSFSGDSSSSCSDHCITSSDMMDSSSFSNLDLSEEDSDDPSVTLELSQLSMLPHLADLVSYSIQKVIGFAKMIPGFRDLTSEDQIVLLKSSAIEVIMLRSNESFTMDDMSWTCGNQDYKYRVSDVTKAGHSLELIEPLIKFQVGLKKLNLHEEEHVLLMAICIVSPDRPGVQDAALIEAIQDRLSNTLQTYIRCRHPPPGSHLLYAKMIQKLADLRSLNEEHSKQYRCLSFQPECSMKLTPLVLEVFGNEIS
Method in brief: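 β-lactamase reporter, VDR-UAS-bla HEK293T, agonist mode. Cells plated 5 h at 37 °C, compound titration 16 h at 37 °C, CCF4 dye 2 h RT, ratio 460/530 nm. Hill fit → EC50, efficacy vs 50 nM 1α,25-(OH)2D3.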

In the case of C[C@@H]1CC[C@H]2[C@@H](C)C(=O)O[C@@H]3O[C@@]4(C)CC[C@@H]1[C@]32OO4, the Potency [1] is reported as “inactive”.
In the case of COc1ccc(C(Cl)=C(c2ccc(OC)cc2)c2ccc(OC)cc2)cc1, the outcome [2] is reported as “inactive”.
For Oc1ccc(/C=C/c2cc(O)cc(O)c2)cc1, the outcome [2] was “inactive”.
For CN(C)C(=O)Nc1ccc(Cl)c(Cl)c1, the outcome [2] was “inactive”.
With CCOC(=O)c1cncn1C(C)c1ccccc1 (centres undefined) the Potency [1] was “inactive”.
With Oc1c(Br)cc(Br)cc1Br the outcome [2] was “inactive”, the max response [3] was 18.5% and the Potency [4] was “inactive”. The outcome [5] was “inactive”, the Potency [6] was “inactive” and the max response [7] was -20.6%. For the same molecule, the outcome [8] was “inactive”, the outcome [9] was “inactive” and the max response [10] was 9.85% and -7.56%. The max response [11] was -6.81% (inactive) and -18.8% (inactive), the activity change % (negative = inhibition) [12] was 15.6% (inactive) and the Potency [1] was “inactive”. For the same molecule, the Potency [13] was “inactive”, the Potency [14] was “inactive” and the Potency [15] was “inactive”.
For CCCCCCCC/C=C\CCCCCCCCN, the outcome [2] was “inactive”.
For O=C1c2cccc(O)c2C(=O)c2c(O)cccc21, the outcome [2] was “inactive”.
For Cc1c(N(C)C)c(=O)n(-c2ccccc2)n1C, the outcome [2] was “inactive”.
In the case of NS(=O)(=O)c1cc(C(=O)O)c(NCc2ccco2)cc1Cl, the outcome [2] is reported as “inactive”.
For C[C@H](N)[C@H](O)c1ccc(O)c(O)c1, the Potency [1] was “inactive”.
For O=C(Nc1ccc(Cl)cc1)Nc1ccc(Cl)c(Cl)c1, the max response [10] was -4.96%, the Potency [11] was 10 µM (active) and the Potency [15] was “inactive”.
For C[C@]12CCC(=O)C=C1CC[C@@H]1[C@@H]2C(=O)C[C@@]2(C)[C@H]1CC[C@]2(O)C(=O)CO, the outcome [2] was “inactive”.
For CNC(=O)Oc1ccc2c(c1)[C@]1(C)CCN(C)[C@@H]1N2C, the outcome [2] was “inactive”.
With COP(=O)(OC)OC=C(Cl)Cl the outcome [2] was “inactive”, the max response [3] was 3.66% and 4.74% and -42.4% and the Potency [4] was “inactive”. For the same molecule, the outcome [5] was “inactive”, the max response [7] was -12.2% and -24.6% and -4.24% and the outcome [8] was “inactive”. The outcome [9] was “inactive”, the max response [10] was -12% and -6.53% and -17.3% and the max response [11] was 5.84% (inactive) and -9.46% (inactive) and -14.2% (inactive). For the same molecule, the activity change % (negative = inhibition) [12] was -21% (inactive) and -1.19% (inactive) and -2.09% (inactive), the Potency [1] was “inactive” and the Potency [13] was “inactive”. For the same molecule, the Potency [14] was “inactive”.
With CN(C)C(=S)SC(=S)N(C)C the outcome [2] was “inactive” and the Potency [15] was 2.87 µM (active).
For Cc1cc(C(C)(C)C)c(O)c(C(C)(C)C)c1, the outcome [2] was “inactive”.
With c1cc(CN2CCCCC2)cc(OCCCNc2nc3ccccc3s2)c1 the Potency [1] was 12.6 µM (active).
With Nc1ccc(S(=O)(=O)Nc2nccs2)cc1 the outcome [2] was “inactive”.
In the case of Cc1ccc(O)cc1, the outcome [2] is reported as “inactive” and the Potency [13] is reported as “inactive”.
In the case of CCCC[N+]1(C)[C@@H]2CC(OC(=O)[C@H](CO)c3ccccc3)C[C@H]1[C@@H]1O[C@@H]12 (some centres undefined), the Potency [1] is reported as “inactive”.
In the case of CC[n+]1c(-c2ccccc2)c2cc(N)ccc2c2ccc(N)cc21, the outcome [2] is reported as “inactive”, the max response [3] is reported as -102% and the Potency [4] is reported as 31.6 µM (active). The outcome [16] was “inactive”, the max response [10] was -17.9% and the Potency [11] was 8.91 µM (active). For the same molecule, the Potency [1] was “inactive”, the Potency [13] was “inactive” and the Potency [14] was “inactive”. For the same molecule, the Potency [15] was “inactive”.
For O=C1O[C@H]([C@@H](O)CO)C(O)=C1O, the outcome [2] was “inactive”.
